Residual activity data for five compounds are collected here from ChEMBL document CHEMBL2218924, “A broad activity screen in support of a chemogenomic map for kinase signalling research and drug discovery” (Biochem J, 2013).

Test [1] addresses T1, Muscle, skeletal receptor tyrosine-protein kinase (Homo sapiens) (UniProt O15146).
T1 sequence (whole entry): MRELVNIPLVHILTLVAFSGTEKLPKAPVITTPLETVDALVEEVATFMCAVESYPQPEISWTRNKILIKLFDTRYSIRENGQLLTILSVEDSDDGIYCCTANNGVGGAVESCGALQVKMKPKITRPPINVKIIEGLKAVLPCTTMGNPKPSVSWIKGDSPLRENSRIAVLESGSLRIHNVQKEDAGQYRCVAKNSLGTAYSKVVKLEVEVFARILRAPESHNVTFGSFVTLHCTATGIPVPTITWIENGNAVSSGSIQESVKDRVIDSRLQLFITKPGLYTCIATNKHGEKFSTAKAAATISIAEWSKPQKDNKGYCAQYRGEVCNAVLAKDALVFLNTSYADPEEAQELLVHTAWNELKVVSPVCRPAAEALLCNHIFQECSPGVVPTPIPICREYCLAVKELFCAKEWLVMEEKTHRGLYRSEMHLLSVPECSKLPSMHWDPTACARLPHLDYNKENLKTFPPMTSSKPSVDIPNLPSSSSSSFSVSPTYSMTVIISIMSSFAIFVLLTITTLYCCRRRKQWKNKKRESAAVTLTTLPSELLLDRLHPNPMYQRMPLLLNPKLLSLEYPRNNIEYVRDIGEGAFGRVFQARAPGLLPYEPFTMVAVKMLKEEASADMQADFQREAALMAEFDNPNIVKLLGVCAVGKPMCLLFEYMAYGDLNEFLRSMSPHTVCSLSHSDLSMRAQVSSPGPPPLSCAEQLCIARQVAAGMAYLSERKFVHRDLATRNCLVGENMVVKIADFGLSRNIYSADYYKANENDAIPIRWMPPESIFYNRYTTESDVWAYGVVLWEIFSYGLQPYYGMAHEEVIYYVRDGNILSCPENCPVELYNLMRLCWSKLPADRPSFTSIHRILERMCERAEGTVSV
The settings on record: at 10 µM.

In test [2] the target is T2, Serine/threonine-protein kinase Nek11 (Homo sapiens) (UniProt Q8NG66).
T2 sequence (whole entry): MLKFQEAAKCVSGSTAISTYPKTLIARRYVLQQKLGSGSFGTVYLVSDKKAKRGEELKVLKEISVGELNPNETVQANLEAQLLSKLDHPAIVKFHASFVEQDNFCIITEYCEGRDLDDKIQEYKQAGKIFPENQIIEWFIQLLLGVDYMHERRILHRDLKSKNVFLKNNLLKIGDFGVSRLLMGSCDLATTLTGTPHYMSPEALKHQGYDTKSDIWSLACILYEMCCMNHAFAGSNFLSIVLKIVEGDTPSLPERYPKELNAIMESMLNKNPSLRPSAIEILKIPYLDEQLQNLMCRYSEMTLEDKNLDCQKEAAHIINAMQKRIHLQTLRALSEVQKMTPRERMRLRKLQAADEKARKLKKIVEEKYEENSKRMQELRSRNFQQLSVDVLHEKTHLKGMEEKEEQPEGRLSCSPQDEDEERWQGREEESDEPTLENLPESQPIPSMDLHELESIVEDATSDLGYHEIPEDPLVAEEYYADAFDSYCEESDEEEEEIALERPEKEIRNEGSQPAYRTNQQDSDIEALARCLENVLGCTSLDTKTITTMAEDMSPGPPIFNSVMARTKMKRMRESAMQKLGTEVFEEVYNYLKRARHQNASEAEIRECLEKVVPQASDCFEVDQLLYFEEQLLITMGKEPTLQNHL
The settings on record: at 1 µM.

The target in test [3] is T3, Serine/threonine-protein kinase Nek2 (Homo sapiens) (UniProt P51955).
T3 sequence (whole entry): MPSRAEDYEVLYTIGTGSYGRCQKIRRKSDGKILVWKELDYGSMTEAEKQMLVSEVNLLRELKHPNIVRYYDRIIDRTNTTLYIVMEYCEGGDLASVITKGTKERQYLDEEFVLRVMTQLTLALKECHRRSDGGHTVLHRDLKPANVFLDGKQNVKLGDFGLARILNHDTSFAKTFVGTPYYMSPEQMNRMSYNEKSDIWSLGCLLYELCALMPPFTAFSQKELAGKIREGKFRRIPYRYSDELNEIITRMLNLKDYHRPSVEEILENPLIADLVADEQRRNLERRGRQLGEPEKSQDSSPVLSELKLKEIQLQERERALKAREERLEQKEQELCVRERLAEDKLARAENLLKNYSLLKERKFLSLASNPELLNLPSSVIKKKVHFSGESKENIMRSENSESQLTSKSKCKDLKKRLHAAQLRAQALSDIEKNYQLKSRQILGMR
The note with it: at 1 µM.

Test [4] concerns the target T4, Testis-specific serine/threonine-protein kinase 2 (Homo sapiens) (UniProt Q96PF2).
T4 sequence (whole entry): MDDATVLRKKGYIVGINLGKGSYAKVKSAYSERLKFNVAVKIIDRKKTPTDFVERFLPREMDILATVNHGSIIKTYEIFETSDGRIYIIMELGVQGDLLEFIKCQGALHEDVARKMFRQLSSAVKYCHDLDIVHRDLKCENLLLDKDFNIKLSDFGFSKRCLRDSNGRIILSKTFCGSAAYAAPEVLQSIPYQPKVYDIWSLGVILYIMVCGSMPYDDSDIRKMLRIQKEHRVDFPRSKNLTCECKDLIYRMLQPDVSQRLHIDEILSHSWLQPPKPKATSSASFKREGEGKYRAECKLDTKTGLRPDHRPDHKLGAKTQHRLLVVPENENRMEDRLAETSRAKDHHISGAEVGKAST
The note with it: at 10 µM.

In test [5] the target is T5, Tyrosine-protein kinase Tec (Homo sapiens) (UniProt P42680).
T5 sequence (whole entry): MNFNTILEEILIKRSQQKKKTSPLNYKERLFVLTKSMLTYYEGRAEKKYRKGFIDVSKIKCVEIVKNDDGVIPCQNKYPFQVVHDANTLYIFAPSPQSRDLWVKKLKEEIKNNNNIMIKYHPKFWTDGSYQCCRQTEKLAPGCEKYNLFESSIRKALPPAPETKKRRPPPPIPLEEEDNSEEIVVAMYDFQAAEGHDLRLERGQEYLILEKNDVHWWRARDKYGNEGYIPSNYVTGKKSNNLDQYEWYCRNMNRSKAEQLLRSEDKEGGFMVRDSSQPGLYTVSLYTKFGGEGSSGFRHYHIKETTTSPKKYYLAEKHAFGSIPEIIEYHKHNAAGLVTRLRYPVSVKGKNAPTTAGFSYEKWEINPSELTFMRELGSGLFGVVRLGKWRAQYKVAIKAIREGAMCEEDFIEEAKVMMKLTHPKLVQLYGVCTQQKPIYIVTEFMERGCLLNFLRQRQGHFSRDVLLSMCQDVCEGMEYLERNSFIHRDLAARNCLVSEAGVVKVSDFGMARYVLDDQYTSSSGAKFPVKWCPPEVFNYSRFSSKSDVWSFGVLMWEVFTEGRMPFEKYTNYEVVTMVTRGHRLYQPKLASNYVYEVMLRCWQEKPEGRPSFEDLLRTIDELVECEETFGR
The settings on record: at 1 µM.

The target of test [6] is T5, Tyrosine-protein kinase Tec (Homo sapiens). The settings on record: at 10 µM.
Test [7] concerns the target Angiopoietin-1 receptor (Homo sapiens) (UniProt Q02763). The settings on record: at 10 µM.
Test [8] concerns the target High affinity nerve growth factor receptor (Homo sapiens) (UniProt P04629). The note with it: at 1 µM.
Test [9] has the same target. The note with it: at 10 µM.
The target in test [10] is BDNF/NT-3 growth factors receptor (Homo sapiens) (UniProt Q16620). The settings on record: at 1 µM.
Sequence of BDNF/NT-3 growth factors receptor (Homo sapiens) (Q16620 32-822 limits assumed): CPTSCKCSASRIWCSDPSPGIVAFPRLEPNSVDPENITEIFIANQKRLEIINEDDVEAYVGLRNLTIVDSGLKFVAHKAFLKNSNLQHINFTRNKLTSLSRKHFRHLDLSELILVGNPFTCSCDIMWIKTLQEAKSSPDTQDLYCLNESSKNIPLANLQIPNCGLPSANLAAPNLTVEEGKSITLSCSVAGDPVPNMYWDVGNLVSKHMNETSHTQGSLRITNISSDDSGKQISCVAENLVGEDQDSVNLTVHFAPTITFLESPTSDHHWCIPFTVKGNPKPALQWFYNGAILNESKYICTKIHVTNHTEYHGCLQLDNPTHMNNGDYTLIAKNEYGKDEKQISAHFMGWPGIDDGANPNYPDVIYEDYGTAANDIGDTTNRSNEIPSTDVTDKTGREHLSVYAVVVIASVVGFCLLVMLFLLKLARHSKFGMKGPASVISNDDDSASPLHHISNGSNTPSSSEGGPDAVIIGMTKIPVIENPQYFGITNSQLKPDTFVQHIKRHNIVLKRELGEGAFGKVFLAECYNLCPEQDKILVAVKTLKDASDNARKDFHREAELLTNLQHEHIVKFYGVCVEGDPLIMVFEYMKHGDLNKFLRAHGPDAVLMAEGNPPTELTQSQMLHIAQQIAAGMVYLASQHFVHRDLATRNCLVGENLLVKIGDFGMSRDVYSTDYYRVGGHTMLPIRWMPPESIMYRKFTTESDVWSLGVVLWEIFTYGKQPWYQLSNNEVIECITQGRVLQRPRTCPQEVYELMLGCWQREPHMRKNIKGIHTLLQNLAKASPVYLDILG
Test [11] deals with T2, Serine/threonine-protein kinase Nek11 (Homo sapiens). The settings on record: at 10 µM.
The target of test [12] is T3, Serine/threonine-protein kinase Nek2 (Homo sapiens). The note with it: at 10 µM.
In test [13] the target is T6, Serine/threonine-protein kinase Nek3 (Homo sapiens) (UniProt P51956).
T6 sequence (whole entry): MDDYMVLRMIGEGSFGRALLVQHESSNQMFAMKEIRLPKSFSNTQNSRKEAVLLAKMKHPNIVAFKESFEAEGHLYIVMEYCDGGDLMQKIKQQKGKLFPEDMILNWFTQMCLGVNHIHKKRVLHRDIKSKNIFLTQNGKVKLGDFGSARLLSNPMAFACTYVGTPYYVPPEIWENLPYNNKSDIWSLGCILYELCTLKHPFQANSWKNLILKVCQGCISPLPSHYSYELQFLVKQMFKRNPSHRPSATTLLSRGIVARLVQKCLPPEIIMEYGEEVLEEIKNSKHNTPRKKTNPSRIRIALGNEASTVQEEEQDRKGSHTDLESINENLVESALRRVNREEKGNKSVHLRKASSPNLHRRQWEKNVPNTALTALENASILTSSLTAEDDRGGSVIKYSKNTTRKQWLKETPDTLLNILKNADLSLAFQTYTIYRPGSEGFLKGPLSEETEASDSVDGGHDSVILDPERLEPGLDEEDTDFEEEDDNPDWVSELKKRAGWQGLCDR
The settings on record: at 1 µM.

For test [14], the target named is T6, Serine/threonine-protein kinase Nek3 (Homo sapiens). The note with it: at 10 µM.
Test [15] has as its target Serine/threonine-protein kinase tousled-like 2 (Homo sapiens) (UniProt Q86UE8). The note with it: at 1 µM.
Test [16] shares this target. The settings on record: at 10 µM.
Test [17] addresses T7, Testis-specific serine/threonine-protein kinase 1 (Homo sapiens) (UniProt Q9BXA7).
T7 sequence (whole entry): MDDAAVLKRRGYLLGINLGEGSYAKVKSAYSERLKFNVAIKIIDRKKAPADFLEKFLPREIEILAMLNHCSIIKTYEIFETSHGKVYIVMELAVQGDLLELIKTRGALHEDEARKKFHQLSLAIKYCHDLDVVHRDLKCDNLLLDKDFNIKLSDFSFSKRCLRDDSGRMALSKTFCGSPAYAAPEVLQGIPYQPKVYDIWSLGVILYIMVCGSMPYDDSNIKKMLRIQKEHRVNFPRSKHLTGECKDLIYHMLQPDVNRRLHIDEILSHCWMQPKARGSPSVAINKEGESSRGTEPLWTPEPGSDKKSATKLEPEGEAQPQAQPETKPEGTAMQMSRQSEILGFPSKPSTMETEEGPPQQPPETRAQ
The note with it: at 1 µM.

Test [18] deals with T7, Testis-specific serine/threonine-protein kinase 1 (Homo sapiens). The settings on record: at 10 µM.
The target in test [19] is Angiopoietin-1 receptor (Homo sapiens) (UniProt Q02763). The settings on record: at 1 µM.
Sequence of Angiopoietin-1 receptor (Homo sapiens) (Q02763 whole entry): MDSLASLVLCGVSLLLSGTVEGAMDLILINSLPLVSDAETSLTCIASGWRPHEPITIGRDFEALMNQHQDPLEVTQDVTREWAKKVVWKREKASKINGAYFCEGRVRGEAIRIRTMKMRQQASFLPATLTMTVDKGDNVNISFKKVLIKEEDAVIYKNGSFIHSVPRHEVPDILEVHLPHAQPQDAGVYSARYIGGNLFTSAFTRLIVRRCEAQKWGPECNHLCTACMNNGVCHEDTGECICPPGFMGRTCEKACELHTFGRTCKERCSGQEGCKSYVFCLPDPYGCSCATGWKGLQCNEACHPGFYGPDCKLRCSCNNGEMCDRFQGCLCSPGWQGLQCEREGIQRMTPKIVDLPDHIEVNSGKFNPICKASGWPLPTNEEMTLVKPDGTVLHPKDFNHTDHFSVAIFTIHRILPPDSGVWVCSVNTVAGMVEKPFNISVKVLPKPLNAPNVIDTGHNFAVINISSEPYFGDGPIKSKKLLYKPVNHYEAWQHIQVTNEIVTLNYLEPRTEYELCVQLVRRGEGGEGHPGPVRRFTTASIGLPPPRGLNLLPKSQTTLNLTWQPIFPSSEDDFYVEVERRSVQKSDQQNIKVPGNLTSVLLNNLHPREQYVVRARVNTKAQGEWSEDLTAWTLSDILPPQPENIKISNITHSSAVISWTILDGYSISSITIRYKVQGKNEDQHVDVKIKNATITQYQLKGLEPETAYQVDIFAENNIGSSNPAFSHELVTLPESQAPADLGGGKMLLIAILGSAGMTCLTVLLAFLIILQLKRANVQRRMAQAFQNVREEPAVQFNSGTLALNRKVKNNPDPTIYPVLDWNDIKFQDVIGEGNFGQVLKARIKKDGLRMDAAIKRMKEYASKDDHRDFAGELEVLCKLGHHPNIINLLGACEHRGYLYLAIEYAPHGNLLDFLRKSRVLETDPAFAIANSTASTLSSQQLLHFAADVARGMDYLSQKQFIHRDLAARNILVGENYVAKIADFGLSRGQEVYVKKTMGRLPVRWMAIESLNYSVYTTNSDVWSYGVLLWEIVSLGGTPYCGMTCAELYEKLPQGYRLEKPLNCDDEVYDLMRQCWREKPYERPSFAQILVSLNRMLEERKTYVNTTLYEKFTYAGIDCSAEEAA

Sequence of High affinity nerve growth factor receptor (Homo sapiens) (P04629 33-796 limits assumed): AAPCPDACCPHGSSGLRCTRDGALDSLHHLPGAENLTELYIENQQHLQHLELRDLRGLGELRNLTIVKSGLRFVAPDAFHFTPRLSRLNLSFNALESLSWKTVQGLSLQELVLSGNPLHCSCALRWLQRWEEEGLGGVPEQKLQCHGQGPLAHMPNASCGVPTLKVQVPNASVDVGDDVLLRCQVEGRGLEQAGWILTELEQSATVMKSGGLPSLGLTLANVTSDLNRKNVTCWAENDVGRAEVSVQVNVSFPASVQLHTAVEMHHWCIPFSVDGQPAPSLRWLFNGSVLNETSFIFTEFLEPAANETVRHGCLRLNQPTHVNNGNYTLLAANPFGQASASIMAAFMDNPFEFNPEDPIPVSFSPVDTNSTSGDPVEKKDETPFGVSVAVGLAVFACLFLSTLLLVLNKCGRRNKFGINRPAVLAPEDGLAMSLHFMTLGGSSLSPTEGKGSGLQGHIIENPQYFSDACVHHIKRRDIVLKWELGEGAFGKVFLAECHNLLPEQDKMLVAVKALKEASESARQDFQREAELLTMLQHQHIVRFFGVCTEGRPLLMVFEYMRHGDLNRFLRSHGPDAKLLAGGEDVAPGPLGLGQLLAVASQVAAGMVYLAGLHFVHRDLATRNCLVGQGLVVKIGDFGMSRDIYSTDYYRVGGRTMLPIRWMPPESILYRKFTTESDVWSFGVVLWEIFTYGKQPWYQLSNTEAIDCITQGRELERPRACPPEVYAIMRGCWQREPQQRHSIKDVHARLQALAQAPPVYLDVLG
Sequence of Serine/threonine-protein kinase tousled-like 2 (Homo sapiens) (Q86UE8 whole entry, looked up): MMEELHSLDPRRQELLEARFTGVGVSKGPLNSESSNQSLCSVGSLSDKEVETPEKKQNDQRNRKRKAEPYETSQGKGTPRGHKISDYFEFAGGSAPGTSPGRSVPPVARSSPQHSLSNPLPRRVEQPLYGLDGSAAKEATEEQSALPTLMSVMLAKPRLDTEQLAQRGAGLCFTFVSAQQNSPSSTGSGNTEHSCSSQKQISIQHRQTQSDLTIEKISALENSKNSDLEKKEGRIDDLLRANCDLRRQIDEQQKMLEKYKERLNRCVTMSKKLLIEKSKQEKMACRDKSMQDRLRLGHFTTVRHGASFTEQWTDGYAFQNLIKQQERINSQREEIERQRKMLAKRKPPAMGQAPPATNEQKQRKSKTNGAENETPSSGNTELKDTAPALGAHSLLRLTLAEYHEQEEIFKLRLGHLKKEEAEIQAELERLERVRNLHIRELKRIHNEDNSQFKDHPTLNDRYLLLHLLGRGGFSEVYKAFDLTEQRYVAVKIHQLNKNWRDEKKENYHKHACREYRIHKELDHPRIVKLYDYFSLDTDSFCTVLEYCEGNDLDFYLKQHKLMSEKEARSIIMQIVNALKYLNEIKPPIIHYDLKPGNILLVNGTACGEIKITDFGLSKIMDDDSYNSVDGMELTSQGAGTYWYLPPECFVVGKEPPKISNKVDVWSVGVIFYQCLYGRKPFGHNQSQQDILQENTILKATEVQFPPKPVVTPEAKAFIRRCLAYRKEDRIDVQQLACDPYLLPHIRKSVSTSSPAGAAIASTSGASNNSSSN

For orientation: residual activity means the signal under treatment as a percentage of the control signal. In the case of `O=C(c1ccccc1)c1ccc(N2CCOCC2)cc1O`, the residual activity in test [1] amounted to 86%; in test [2], 89%; in test [3], 90%; in [4], 99%; in [5], 96%; in [6], 77%. In addition, the residual activity was 80% in test [7], 76% in test [8], 71% in [9] and 131% in test [10].

With `COc1ccc(COc2ccc(Cc3cnc(N)nc3N)cc2OC)cc1`, the residual activity in test [2] came out at 110%; in test [11], 115%; in test [5] it was 100%; in test [6] it was 81%; in test [8], 49%; in test [9] it was 4%. Also, the residual activity in [10] turned out to be 55%.

For `NC(=O)c1ccc(-c2nc(-c3ccc4c(c3)OCCO4)c(-c3ccccn3)[nH]2)cc1`, the residual activity was 57% in test [2]; 65% in test [11]; 95% in [3]; 91% in test [12]; 85% in [13]; 93% in test [14]. Also, the residual activity in test [15] was 91%; in test [16] it was 87%; in test [4], 63%; in test [5], 96%; in test [6] it was 91%; in test [7], 72%. In addition, the residual activity in [8] was 95%; in test [9] it was 82%; in test [10], 96%.

As to `Nc1ncnc2c1cnn2-c1ccccc1`, the residual activity in test [1] was determined as 88%; in test [2] it was 79%; in [11], 88%; in test [3] it was 83%; in test [12] it was 99%; in [14], 91%. Moreover, the residual activity in [17] was 92%; in test [18] it was 87%; in test [5], 99%; in [6], 90%; in test [19], 73%; in [7], 102%. For the same compound, the values for the residual activity in test [8] and in test [9] were 91% and 83%, respectively.

Take `Fc1ccc(-c2nc3n(c2-c2ccncc2)CCS3)cc1`: the residual activity in test [2] came out at 77%; in test [11], 83%; in test [4], 86%; in [19], 128%; in [7], 124%; in test [9], 88%.
